Active and inactive are the calls of the source. Rule for the calls: active = hit-call score of the fitted dose curve at least 0.9, where 1 is the maximum; inactive = score below 0.9.
Columns and labels:
Settings in all cases: mRNA level, 48 h; actives raise or lower the signal
[1] = read-out: Tumor necrosis factor receptor superfamily member 6 (Homo sapiens) (UniProt P25445); assay: LTEA_HepaRG_FAS: Life Technologies and Expression Analysis (LTEA) Assay for Fas cell surface death receptor (FAS) using HepaRG (AID 2283447)
Summary of the method: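 Differentiated HepaRG cells in serum-free induction medium were exposed 48 h to 8 half-log concentrations up to 100 uM in 0.5% DMSO, in duplicate. FAS mRNA was measured by qRT-PCR normalised to ACTB, GAPDH and POLR2A; bidirectional fit versus DMSO.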

[2] = read-out: Fatty acid synthase (Homo sapiens) (UniProt P49327); assay: LTEA_HepaRG_FASN: Life Technologies and Expression Analysis (LTEA) Assay for Fatty Acid Synthase (FASN) using HepaRG (AID 2283448);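 for AC50: differentiated human HepaRG liver cells in serum-free induction medium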
Summary of the method: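 Cells were plated, cultured 48 h, switched to serum-free induction medium, then dosed in duplicate (max 100 uM, half-log dilutions, 0.5% DMSO) for 48 h. RNA was then isolated and FASN quantified by qRT-PCR.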

[3] = read-out: Cyclin D2 (CCND2), CCND2 (gene 894); assay: LTEA_HepaRG_CCND2: Life Technologies and Expression Analysis (LTEA) Assay for Cyclin D2 (CCND2) using HepaRG (AID 2283449);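 note: CCND2 transcript measured by TaqMan qRT-PCR and normalised to three housekeeping genes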
Summary of the method: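 HepaRG, 48 h dosing, 8-pt half-log curve from 100 uM, 0.5% DMSO; duplicate wells. Readout: CCND2 transcript by microfluidic qRT-PCR, housekeeping-normalised; bidirectional fit vs DMSO baseline.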

[4] = read-out: Cyclin Dependent Kinase Inhibitor 1A (CDKN1A), CDKN1A (gene 1026); assay: LTEA_HepaRG_CDKN1A: Life Technologies and Expression Analysis (LTEA) Assay for Cyclin Dependent Kinase Inhibitor 1A (CDKN1A) using HepaRG (AID 2283450)
Summary of the method: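 Expression quantified by Fluidigm qRT-PCR with ACTB, GAPDH and POLR2A normalization, fitted bidirectionally against 0.5% DMSO. Cells: HepaRG, plated 48 h then treated 48 h in serum-free induction medium, top concentration 100 uM with half-log dilutions.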

[5] = read-out: Cyclin D1 (CCND1), CCND1 (gene 595); assay: LTEA_HepaRG_CCND1: Life Technologies and Expression Analysis (LTEA) Assay for Cyclin D1 (CCND1) using HepaRG (AID 2283451);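 for AC50: differentiated human HepaRG liver cells in serum-free induction medium; TaqMan qRT-PCR transcript level normalised to ACTB GAPDH and POLR2A housekeeping genes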
Summary of the method: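 Expression of CCND1 was quantified by qRT-PCR on Fluidigm arrays using ACTB, GAPDH and POLR2A as reference genes. HepaRG cultures, plated 48 h beforehand, were dosed for 48 h at up to 100 uM (half-log, 8 points) in 0.5% DMSO.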

[6] = read-out: catalase (CAT), CAT (gene 847); assay: LTEA_HepaRG_CAT: Life Technologies and Expression Analysis (LTEA) Assay for catalase (CAT) using HepaRG (AID 2283452);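 for AC50: TaqMan qRT-PCR signal normalized to ACTB GAPDH and POLR2A housekeeping genes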
Summary of the method: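 HepaRG cells in serum-free induction medium, 0.5% DMSO vehicle, exposed 48 h in duplicate over 8 half-log concentrations from 100 uM. CAT mRNA measured by qRT-PCR, normalized to ACTB, GAPDH, POLR2A; bidirectional fit versus DMSO.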

[7] = read-out: flavin-containing dimethylaniline monooxygenases 3 (FMO3), FMO3 (gene 2328); assay: LTEA_HepaRG_FMO3: Life Technologies and Expression Analysis (LTEA) Assay for flavin-containing dimethylaniline monooxygenases 3 (FMO3) using HepaRG (AID 2283453);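 for AC50: differentiated human HepaRG liver cells in serum-free induction medium; FMO3 transcript by TaqMan qRT-PCR normalized to ACTB GAPDH and POLR2A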
Summary of the method: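 FMO3 transcript quantified by TaqMan qRT-PCR against three housekeeping genes after 48 h chemical exposure of HepaRG cells. Eight-point half-log series, top 100 uM, 0.5% DMSO vehicle; phenobarbital 1mM induction control; up- or down-regulation fitted.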

Measured: AC50

Fatty acid synthase (Homo sapiens), sequence (P49327 whole entry, looked up): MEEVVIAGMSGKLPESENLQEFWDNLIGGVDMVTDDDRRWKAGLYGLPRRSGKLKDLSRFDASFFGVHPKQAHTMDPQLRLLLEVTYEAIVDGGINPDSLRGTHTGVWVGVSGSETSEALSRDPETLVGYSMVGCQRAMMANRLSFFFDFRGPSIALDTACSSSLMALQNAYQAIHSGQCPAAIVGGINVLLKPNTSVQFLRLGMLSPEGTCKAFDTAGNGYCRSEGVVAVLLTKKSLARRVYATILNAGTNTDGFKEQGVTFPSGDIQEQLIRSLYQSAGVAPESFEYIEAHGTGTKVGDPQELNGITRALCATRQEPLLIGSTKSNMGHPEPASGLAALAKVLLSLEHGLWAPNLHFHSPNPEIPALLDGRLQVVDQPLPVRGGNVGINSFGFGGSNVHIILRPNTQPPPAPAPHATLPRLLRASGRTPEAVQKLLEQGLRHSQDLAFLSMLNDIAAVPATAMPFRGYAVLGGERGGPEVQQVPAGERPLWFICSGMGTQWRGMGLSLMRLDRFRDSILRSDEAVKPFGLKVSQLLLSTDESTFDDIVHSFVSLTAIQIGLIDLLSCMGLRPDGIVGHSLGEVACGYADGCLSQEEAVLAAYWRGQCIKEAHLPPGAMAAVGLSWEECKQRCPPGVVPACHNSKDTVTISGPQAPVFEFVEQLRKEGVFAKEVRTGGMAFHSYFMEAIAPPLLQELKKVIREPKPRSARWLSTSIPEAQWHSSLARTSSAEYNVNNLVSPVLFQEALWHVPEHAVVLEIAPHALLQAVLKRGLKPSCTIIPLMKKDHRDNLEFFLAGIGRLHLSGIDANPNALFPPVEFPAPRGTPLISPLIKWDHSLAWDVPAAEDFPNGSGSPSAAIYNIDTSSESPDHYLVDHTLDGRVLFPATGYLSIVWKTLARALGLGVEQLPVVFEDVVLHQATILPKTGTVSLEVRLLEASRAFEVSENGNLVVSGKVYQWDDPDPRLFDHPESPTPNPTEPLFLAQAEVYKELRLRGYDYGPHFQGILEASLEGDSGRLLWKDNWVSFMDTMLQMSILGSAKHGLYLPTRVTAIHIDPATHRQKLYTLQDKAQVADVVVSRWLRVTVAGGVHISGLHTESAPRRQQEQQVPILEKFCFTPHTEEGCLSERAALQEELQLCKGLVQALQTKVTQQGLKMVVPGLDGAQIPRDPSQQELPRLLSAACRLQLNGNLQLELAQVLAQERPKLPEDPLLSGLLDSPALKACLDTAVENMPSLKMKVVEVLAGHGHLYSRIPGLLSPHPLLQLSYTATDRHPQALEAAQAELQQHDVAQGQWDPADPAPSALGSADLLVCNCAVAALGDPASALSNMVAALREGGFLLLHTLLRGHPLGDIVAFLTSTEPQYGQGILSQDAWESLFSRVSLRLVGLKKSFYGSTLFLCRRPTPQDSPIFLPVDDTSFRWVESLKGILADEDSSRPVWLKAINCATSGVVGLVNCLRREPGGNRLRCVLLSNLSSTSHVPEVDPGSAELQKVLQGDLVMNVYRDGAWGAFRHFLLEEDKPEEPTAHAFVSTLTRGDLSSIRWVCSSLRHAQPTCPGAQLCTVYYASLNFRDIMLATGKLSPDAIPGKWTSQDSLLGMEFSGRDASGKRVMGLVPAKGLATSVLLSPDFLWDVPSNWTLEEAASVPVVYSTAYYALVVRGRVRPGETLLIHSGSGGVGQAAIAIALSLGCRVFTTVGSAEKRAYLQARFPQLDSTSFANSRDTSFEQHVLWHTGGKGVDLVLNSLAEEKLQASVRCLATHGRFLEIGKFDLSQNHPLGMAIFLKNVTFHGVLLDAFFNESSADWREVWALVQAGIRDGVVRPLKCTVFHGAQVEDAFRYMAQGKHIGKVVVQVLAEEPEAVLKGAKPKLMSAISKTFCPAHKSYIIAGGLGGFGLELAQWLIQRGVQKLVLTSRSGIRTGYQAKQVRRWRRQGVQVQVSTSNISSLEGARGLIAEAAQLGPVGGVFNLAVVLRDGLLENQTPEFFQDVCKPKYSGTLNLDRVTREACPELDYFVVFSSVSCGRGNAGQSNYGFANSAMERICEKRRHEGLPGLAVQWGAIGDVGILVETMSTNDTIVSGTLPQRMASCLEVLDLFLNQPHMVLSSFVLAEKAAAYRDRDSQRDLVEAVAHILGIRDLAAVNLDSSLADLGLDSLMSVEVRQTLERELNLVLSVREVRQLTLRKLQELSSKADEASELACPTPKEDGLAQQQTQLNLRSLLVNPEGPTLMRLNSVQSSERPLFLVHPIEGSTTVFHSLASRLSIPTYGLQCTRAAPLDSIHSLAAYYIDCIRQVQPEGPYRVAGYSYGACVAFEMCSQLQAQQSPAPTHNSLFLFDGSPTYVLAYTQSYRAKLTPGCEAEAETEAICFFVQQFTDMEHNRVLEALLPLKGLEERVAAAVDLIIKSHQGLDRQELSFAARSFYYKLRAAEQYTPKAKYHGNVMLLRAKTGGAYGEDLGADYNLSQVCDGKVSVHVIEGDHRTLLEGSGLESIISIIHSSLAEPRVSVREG

CN(C)[C@@H]1C(=O)C(C(N)=O)=C(O)[C@@]2(O)C(=O)C3=C(O)c4c(O)cccc4[C@@](C)(O)[C@H]3C[C@@H]12
inactive: [1] | [2] | [3] | [4] | [5] | [6]

CC(O)CCO (stereo not drawn)
inactive: [1] | [2] | [4] | [5] | [6]

Cc1ccc(N)cc1
inactive: [1] | [2] | [3] | [4] | [5] | [6] | [7]

COC(=O)Nc1nc2ccccc2[nH]1
inactive: [1] | [2] | [4] | [5] | [6] | [7]

Oc1ccccc1Cl
inactive: [1] | [2] | [3] | [4] | [5] | [6] | [7]

CCC[CH2][Sn]([Cl])([CH2]CCC)[CH2]CCC
active: [2] 2.86 µM | [4] 88.1 µM | [5] 81.2 µM | [6] 1.66 µM | [7] 2.31 µM

Clc1ccccc1Cl
inactive: [1] | [2] | [3] | [4] | [5] | [6] | [7]

CCNS(=O)(=O)C(F)(F)C(F)(F)C(F)(F)C(F)(F)C(F)(F)C(F)(F)C(F)(F)C(F)(F)F
inactive: [1] | [4] | [5] | [6]
active: [2] 48.2 µM | [7] 75.9 µM

OCCCl
inactive: [1] | [2] | [3] | [4] | [5] | [6] | [7]

CCN(CC)N=O
inactive: [1] | [2] | [3] | [4] | [5] | [6] | [7]

Clc1ccc(Cl)c(Cl)c1
inactive: [1] | [2] | [4] | [5] | [6]

Nc1cc(Cl)cc(C(=O)O)c1Cl
inactive: [1] | [2] | [3] | [4] | [5] | [6] | [7]

CC(C)(C)OOC(=O)c1ccccc1
inactive: [1] | [2] | [4] | [5] | [6] | [7]

CCCCCCCCn1sccc1=O
active: [2] 75.1 µM | [5] 83.7 µM | [6] 85.6 µM
inactive: [1] | [4]

c1ccc2c(c1)oc1ccccc12
inactive: [1] | [2] | [4] | [5] | [6]

O=C(N[C@H](c1ccccc1)[C@@H]1CN2CCC1CC2)c1c(Cl)ccc(C(F)(F)F)c1Cl
active: [2] 76.8 µM | [5] 74.2 µM | [6] 68.5 µM | [7] 65.9 µM
inactive: [1] | [3] | [4]

Nc1ccc([N+](=O)[O-])cc1
inactive: [1] | [2] | [3] | [4] | [5] | [6] | [7]

OCCCBr
inactive: [1] | [2] | [3] | [4] | [5] | [6] | [7]

ClC1=C(Cl)[C@]2(Cl)[C@H]3[C@H]([C@@H]4C=C[C@H]3C4)[C@@]1(Cl)C2(Cl)Cl
active: [2] 28.7 µM
inactive: [1] | [3] | [4] | [5] | [6] | [7]

ClCCOCCCl
inactive: [1] | [2] | [4] | [5] | [6] | [7]

CCCCC(CC)COC(=O)c1ccc(C(=O)OCC(CC)CCCC)c(C(=O)OCC(CC)CCCC)c1 (stereo not drawn)
inactive: [1] | [2] | [4] | [5] | [6]

[O-][Cl+]O
inactive: [2] | [4] | [5] | [6]

O=C1CCCO1
inactive: [2] | [3] | [4] | [5] | [6] | [7]
active: [1] 50 µM

CC(C)(OOC(C)(C)c1ccccc1)c1ccccc1
inactive: [1] | [2] | [4] | [5] | [6]

N#CC(Br)Br
inactive: [1] | [2] | [3] | [4] | [5] | [6] | [7]

CN(C)C(=O)Nc1ccc(Cl)cc1
inactive: [1] | [2] | [4] | [5] | [6]

O=Cc1ccco1
inactive: [1] | [2] | [4] | [5] | [6] | [7]

Clc1ccc(C(c2ccc(Cl)cc2)C(Cl)Cl)cc1
inactive: [1] | [3] | [4] | [5] | [6] | [7]
active: [2] 73.7 µM

ClC1=C(Cl)C2(Cl)C3C(Cl)C=CC3C1(Cl)C2(Cl)Cl (stereo not drawn)
inactive: [1] | [2] | [3] | [4] | [6] | [7]
active: [5] 18.4 µM
